In all, about 2,000 compounds were measured (“B-score”: median about -0.0024, highest 2% from about 4 on). The full list was thinned out, with the highest values kept by preference.
Each molecule was assayed on Balamuthia mandrillaris (ATCC PRA-291) trophozoites, axenic culture (assay: primary screen, b score). Conditions: 20 µM.
How it was run: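 Trophozoites (3,000/well) in axenic medium exposed to library drugs at 20 µM in 0.2% DMSO for 72 h; viability by CellTiter Glo luminescence at 2, 4 and 8 h. Controls: vehicle and freeze-thaw amoeba lysate; B-score corrects row, column and edge effects.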
With `C[N+](C)(C)CCOP(=O)([O-])OP(=O)(O)OC[C@H]1O[C@@H](n2ccc(N)nc2=O)[C@H](O)[C@@H]1O` the B-score was -1.73. `CN(C)c1ccc(C(=C2C=CC(=[N+](C)C)C=C2)c2ccc(N(C)C)cc2)cc1` was tested, and the B-score was 9.22. `O=C(OOC(=O)c1ccccc1)c1ccccc1` was tested, and the B-score was -0.0136. `CC(C)(C)CC(C)(C)c1cc(Cc2cc(C(C)(C)CC(C)(C)C)cc(-n3nc4ccccc4n3)c2O)c(O)c(-n2nc3ccccc3n2)c1` was tested, and the B-score was -1.88. In the case of `Cc1ccc(-c2ncc(Cl)cc2-c2ccc(S(C)(=O)=O)cc2)cn1`, the B-score is reported as 2.78. Molecule `Cc1nc2n(c(=O)c1CCN1CCC(c3noc4cc(F)ccc34)CC1)CCC[C@H]2O` has a B-score of 0.893. Work on `OCC(S)CS` (stereo not drawn) yielded a B-score of 8.18. In the case of `CC(O)Cn1cnc2c1c(=O)n(C)c(=O)n2C` (stereo not drawn), the B-score is reported as -3.33. With `NS(=O)(=O)c1cc(C2(O)NC(=O)c3ccccc32)ccc1Cl` (stereo not drawn) the B-score was 0.358. `O[C@H]1[C@H](O)[C@@H](O)[C@H](O)[C@@H](O)[C@H]1O` showed a B-score of -1.95. Molecule `N=C(NCCCCCCNC(=N)NC(=N)Nc1ccc(Cl)cc1)NC(=N)Nc1ccc(Cl)cc1` has a B-score of 20.8. Molecule `CC(C)/N=C(N)/N=C(\N)Nc1ccc(Cl)cc1` [131550-L3] has a B-score of -1.38. Molecule `CC(C)/N=C(N)/N=C(\N)Nc1ccc(Cl)cc1` [131550-L2] has a B-score of 0.326. With `Cc1cccc(C)c1NC(=O)C(C)N` (stereo not drawn) the B-score was 0.0863. `CC[C@@H](CO)NC(=O)[C@@H]1C=C2c3cccc4c3c(cn4C)C[C@H]2N(C)C1` [756841-L1] showed a B-score of 0.825. Molecule `CC(=O)Oc1cc2c(s1)CCN([C@H](C(=O)C1CC1)c1ccccc1F)C2` has a B-score of 0.0184. In the case of `CN[C@@H]1[C@@H](O[C@H]2O[C@H](CO)[C@@H](N)[C@H](O)[C@H]2O)O[C@H]2C[C@@H](N)[C@H](O[C@H]3[C@H](O)[C@@H](O)[C@H](N)C[C@@H]3N)O[C@@H]2[C@@H]1O`, the B-score is reported as -1.36. `O=C(O)c1ccccc1-c1c2cc(I)c(=O)c(I)c-2oc2c(I)c(O)c(I)cc12` gave a B-score of 14.8. Work on `N[C@@H]1[C@H]2CN(c3nc4c(cc3F)c(=O)c(C(=O)O)cn4-c3ccc(F)cc3F)C[C@@H]12` yielded a B-score of -1.05. With `C#C[C@]1(O)CCC2C3CCc4cc(OC)ccc4C3CC[C@@]21C` (stereo partly drawn) the B-score was -0.0352. For `COc1cc2c(cc1OC)C(=O)C(CC1CCN(Cc3ccccc3)CC1)C2` (stereo not drawn), the B-score was -0.41. Work on `c1ccc2c(c1)Nc1ccccc1S2` yielded a B-score of 0.971. For `CC(=O)N[C@@H]1[C@@H](C(O)[C@H](O)CO)O[C@](O)(C(=O)O)C[C@@H]1O` (stereo partly drawn), the B-score was -1.13. `Cc1nc(Nc2ncc(C(=O)Nc3c(C)cccc3Cl)s2)cc(N2CCN(CCO)CC2)n1` [756746-L2] showed a B-score of 1.19. Work on `Cc1nc(Nc2ncc(C(=O)Nc3c(C)cccc3Cl)s2)cc(N2CCN(CCO)CC2)n1` [756746-L1] yielded a B-score of 8.3. Work on `C[C@H]1O[C@@H](O[C@H]2[C@@H](O)C[C@H](O[C@H]3[C@@H](O)C[C@H](O[C@H]4CC[C@@]5(C)[C@H](CC[C@@H]6[C@@H]5CC[C@]5(C)[C@@H](C7=CC(=O)OC7)CC[C@]65O)C4)O[C@@H]3C)O[C@@H]2C)C[C@H](O)[C@@H]1O` yielded a B-score of -0.38. `CC(=O)Oc1ccccc1C(=O)Nc1ncc([N+](=O)[O-])s1` was tested, and the B-score was -0.287. `C=C1C[C@@H]2[C@H](CC[C@]3(C)C(=O)CC[C@@H]23)[C@@]2(C)C=CC(=O)C=C12` showed a B-score of 7.82. Molecule `C=C1CC2C(CC[C@]3(C)C(=O)CCC23)[C@@]2(C)C=CC(=O)C=C12` (stereo partly drawn) has a B-score of -0.0158. In the case of `C[C@]12CC[C@H](O)CC1=CCC1C2CC[C@]2(C)C(=O)CC[C@@H]12` (stereo partly drawn), the B-score is reported as 0.449. In the case of `CCN1CCN(c2cc3c(cc2F)c(=O)c(C(=O)O)cn3C2CC2)CC1`, the B-score is reported as -2.37. Molecule `CO/N=C(\C(=O)N[C@@H]1C(=O)N2C(C(=O)O)=C(COC(C)=O)CS[C@H]12)c1csc(N)n1` has a B-score of 2.94. `N[C@@H](Cc1ccccc1)C(=O)O` showed a B-score of -1.27. For `C#CC1(O)CCC2C3CCC4=C/C(=N/O)CCC4C3CCC21CC` (stereo not drawn), the B-score was -0.44. In the case of `CC(C)(O)c1ccccc1CC[C@@H](SCC1(CC(=O)O)CC1)c1cccc(/C=C/c2ccc3ccc(Cl)cc3n2)c1`, the B-score is reported as -1.02. `Oc1c(Cl)cc(Cl)cc1Sc1cc(Cl)cc(Cl)c1O` gave a B-score of -2.1. In the case of `CC(=O)OCC1=C(C(=O)O)N2C(=O)[C@@H](NC(=O)Cc3cccs3)[C@H]2SC1`, the B-score is reported as 4.7. In the case of `CC(=O)OCC1=C(C(=O)O)N2C(=O)[C@@H](NC(=O)CC#N)[C@H]2SC1`, the B-score is reported as -1.27. With `CC(=O)OCC1=C(C(=O)O)N2C(=O)[C@@H](NC(=O)CSc3ccncc3)[C@H]2SC1` the B-score was -1.22. In the case of `Cc1cn([C@H]2C[C@H](N=[N+]=[N-])[C@@H](CO)O2)c(=O)[nH]c1=O` [735592-L3], the B-score is reported as -1.48. Molecule `CC(C)(C)NC(=O)[C@H]1C[C@@H]2CCCC[C@@H]2CN1C[C@@H](O)[C@H](Cc1ccccc1)NC(=O)[C@@H](CC(N)=O)NC(=O)c1ccc2ccccc2n1` has a B-score of -1.24. `NC[C@@H]1O[C@H](O[C@@H]2[C@@H](CO)OC(O[C@@H]3[C@@H](O)[C@H](N)C[C@H](N)[C@H]3OC3O[C@H](CN)[C@@H](O)[C@H](O)[C@H]3N)[C@@H]2O)[C@H](N)[C@@H](O)[C@@H]1O` (stereo partly drawn) was tested, and the B-score was 0.82. In the case of `CC[C@H]1OC(=O)[C@H](C)[C@@H](O[C@H]2C[C@@](C)(OC)[C@@H](O)[C@H](C)O2)[C@H](C)[C@@H](O[C@@H]2O[C@H](C)C[C@H](N(C)C)[C@H]2O)[C@](C)(O)C[C@@H](C)/C(=N\OCOCCOC)[C@H](C)[C@@H](O)[C@]1(C)O`, the B-score is reported as 0.27. In the case of `CCC1=C(C)CN(C(=O)NCCc2ccc(S(=O)(=O)NC(=O)N[C@H]3CC[C@H](C)CC3)cc2)C1=O`, the B-score is reported as 1.92. `O=C(O)C[C@H](O)C[C@H](O)/C=C/c1c(C2CC2)nc2ccccc2c1-c1ccc(F)cc1` showed a B-score of -0.609. With `COCc1c(C(C)C)nc(C(C)C)c(/C=C/[C@@H](O)C[C@@H](O)CC(=O)O)c1-c1ccc(F)cc1` the B-score was 13.3. Work on `CC(C)c1nc(N(C)S(C)(=O)=O)nc(-c2ccc(F)cc2)c1/C=C/[C@@H](O)C[C@@H](O)CC(=O)O` yielded a B-score of 3.13. With `CC[N+](CC)(CC)CCOc1cccc(OCC[N+](CC)(CC)CC)c1OCC[N+](CC)(CC)CC` the B-score was 5.36. `CC(C)NC[C@H](O)COc1cccc2ccccc12` was tested, and the B-score was -4.66. `CC(C)NCC(O)COc1cccc2ccccc12` (stereo not drawn) showed a B-score of 0.797. `CC(Cc1ccccc1)(NC(=O)CN)c1ccccc1` (stereo not drawn) showed a B-score of 1.27. Work on `CC[C@H]1CN2CCC1C[C@@H]2[C@@H](O)c1ccnc2ccc(OC)cc12` (stereo partly drawn) yielded a B-score of 0.0568. `CCCCC1(COC(=O)CCC(=O)O)C(=O)N(c2ccccc2)N(c2ccccc2)C1=O` gave a B-score of -1.04. With `O=C1CC[C@@H](N2C(=O)c3ccccc3C2=O)C(=O)N1` the B-score was -1.22.

Reference: PMC6212833
